A selection: hits, their analogues and other compounds. The true share with any hit is near 6.5%.
FMDV inh: antivirals against foot and mouth disease virus. FMDV antiviral cell-based qHTS. Potency, µM (series often up to 57.9 µM), for inactives: top-dose activity change, negative = inhibition, most hits filed as inhibitors. 410,000 compounds, 1.2% hits. AID 1159524; calls by dose curve; tested in HEK293T cells; also: read-out not given here; potency is read from the fitted curve at half-maximal effect; nearly all actives have a fitted effect of over 45% in size
Lassa entry inh: blocks Lassa virus binding to or entry into cells | Lassa virus pseudotype entry inhibition, cell reporter | Potency, µM (titrated, usually from 37.9 µM), for the others: top-dose activity change, negative = inhibition, hits mostly inhibitors | 300,000 compounds, 1.2% hits; calls by dose curve; tested in HEK293 cells; also: potency is read from the fitted curve at half-maximal effect; nearly all actives have a fitted effect of over 50% in size
HCMV inh: human cytomegalovirus inhibition | 410,000 compounds, 4.5% hits | HFF cells, HCMV-luciferase reporter, 72 h; hits give low values | activity change, negative = inhibition, % at 57.5 µM; in the data active = activity change below about -60%; inconclusive = no clear call, values can overlap the other calls; inactive = above about -39%
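Cell-based, HFFs, 1000 cells/well, 16 h 37C; cpds in DMSO + HCMV-luc, MOI 1 PFU/cell; 72 h 37C; OneGlo luminescence after 5 min RT; norm. to buffer vs Salinomycin 10uM.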
Vaccinia Venus: inhibitors of vaccinia virus (Venus reporter); Vaccinia virus Venus reporter expression, fluorescence; Potency, µM (highest dose often 36.5 µM), for the others: top-dose activity change, negative = inhibition, most hits filed as inhibitors; AID 720580; 330,000 compounds, 0.46% hits; calls by dose curve; tested in A549 cells; also: potency is read from the fitted curve at half-maximal effect; nearly all actives have a fitted effect of over 30% in size
MARV entry inh: Marburg virus entry inhibition; Marburg virus pseudotyped entry inhibition, cell reporter; Potency, µM (series often up to 37.8 µM), inactives show at the top dose activity change, negative = inhibition, actives largely listed as inhibitors; 300,000 compounds, 1.8% hits; AID 540276; calls by dose curve; tested in HEK293 cells; also: potency is read from the fitted curve at half-maximal effect
Vaccinia mCherry: inhibitors of vaccinia virus infection (mCherry reporter signal) | AID 720579 | Vaccinia virus mCherry reporter infection, fluorescence | 310,000 compounds, 0.63% hits | Potency, µM (highest dose often 36.5 µM), inactives show at the highest dose activity change, negative = inhibition, usual class: inhibitors; calls by dose curve; tested in A549 cells; also: potency is read from the fitted curve at half-maximal effect; nearly all actives have a fitted effect of over 35% in size
Numbers without * were called inactive; i = inactive; ? = inconclusive; . = no result shown; [ ] = another dose, or the depositor's remark. % is scaled to controls: 0 for no effect and ±100 for the full control effect.

SMILES | FMDV inh | Lassa entry inh | HCMV inh | Vaccinia Venus | MARV entry inh | Vaccinia mCherry
CCCOc1ccc(C(=O)C(CN2CCCC2)c2ccccc2)cc1 (stereo not given) | 18µM* | ? | -82* | 10µM* | ? | ?
CC(C)CNC(=O)c1cc2nc3c(c(C(F)(F)F)n2n1)CCc1ccccc1-3 | 4% | 1% | -67* | 0% | 9% | .
Cc1ncc2c(c1CNC(=O)c1ccccc1F)CCN(C(=O)c1ccccc1-n1cccn1)C2 | -14% | . | . | -3% | . | -13%
CC1(C)CCC[C@]2(C)[C@H]3CC(=O)O[C@]3(C)CC[C@@H]12 | -20% | -13% | -14 | -1% | -1% | -10%
COc1ccc(CN2CCN(C(=O)c3ccc(S(=O)(=O)N4CCCCCC4)cc3)CC2)cc1 | 20µM* | ? | -75* | -15% | -5% | -4%
COc1cc(/C=C/C(=O)c2ccc(C)cc2)ccc1OCC#N | ? | 10µM* | 0 | ? | ? | ?
Cc1ccc(Cl)cc1-n1nnc(-c2nc(-c3ccc4c(c3)OCO4)no2)c1C | -11% | 3%[46.1 µM] | 43 | -4% | . | -16%
CCC(C(=O)Nc1cc(C)ccc1C)n1c(=O)c(C(F)(F)F)nc2ccccc21 (stereo not given) | -4% | 26%[46.1 µM] | -2 | -7% | . | -3%
O=C(CCc1nc2ccccc2c(=O)[nH]1)N1CCN(C/C=C/c2ccccc2)CC1 | 20µM* | 0% | 13 | . | -19% | .
CCN1C(=O)C(Cc2nc3ccccc3c(=O)n2-c2ccc(OC)cc2)c2cc(C)ccc21 (stereo not given) | -7% | 0%[46.1 µM] | -11 | -23% | 14%[46.1 µM] | -22%
Cc1cc(NC(=O)CSc2ccccc2)no1 | 33% | 16% | -102* | ? | ? | i
COc1ccc(-n2nc3ccc(N)cc3n2)cc1 | -23% | . | 73 | -16% | . | -6%
Cc1nn(Cc2ccc(Cl)cc2Cl)c(C)c1NC(=O)c1sc2ccccc2c1Cl | -28% | -14% | -29 | 1% | 2% | -8%
CCOCc1cc(CN2CCN(c3cccc(Cl)c3)CC2)c(O)c2ncccc12 | -23% | ? | -100* | -21%[7.34 µM] | ? | ?
Cc1ccc(N=Nc2ccc3ccccc3c2O)cc1 | 7.9µM* | 4.5µM* | ? | 5% | ? | -8%
Cc1cccc(CNC(=O)CCn2c(=O)c3cccn3c3ccc(F)cc32)c1 | -10% | 5%[46.1 µM] | -85* | -9% | . | -9%
Cc1nc(SCC(=O)Nc2nccs2)c(C#N)c(C)c1C | -25% | . | -69* | . | . | .
Cc1ccnc(NC(=O)C2COc3ccccc3O2)c1 (stereo not given) | 63% | ? | -75* | -11% | -3% | i
C[C@@H]1[C@@H](Sc2ccccc2)CC(=O)O[C@@H]1c1ccc(-c2ccccc2)cc1 | 0% | . | ? | 2.5µM* | . | ?
O=S(=O)(NCCc1nnc2ccc(SCc3c(F)cccc3Cl)nn12)c1ccccc1 | 13% | -8%[46.1 µM] | -31 | -19% | . | -23%
CCOc1ccc(OCc2cccc(C(=O)Nc3ccc(CN4CCCCC4)cc3)c2)cc1 | 0% | ? | 28 | ? | 6.5µM* | ?
CC(C)NC(=O)[C@@H]1C[C@@H](Sc2nc3ccccc3[nH]2)CN1C1Cc2ccccc2C1 | 1% | . | . | -25% | . | ?
CN(C)CCCN(C(=O)c1ccc2c(c1)OCCO2)c1nc2ccc(Cl)cc2s1 | . | . | -10 | . | . | .
COc1ccc(N2CC(C(=O)Nc3nccs3)CC2=O)cc1 (stereo not given) | -7% | 3% | -78* | . | 28% | .
CN1CCCN(C(c2ccccc2)c2ccc(Cl)cc2)CC1 (stereo not given) | -26% | 13µM* | ? | ? | ? | ?
SMILES | FMDV inh | Lassa entry inh | HCMV inh | Vaccinia Venus | MARV entry inh | Vaccinia mCherry
COc1ccccc1Cn1cc(C(=O)c2ccc(Cl)cc2)c(=O)c2ccccc21 | 0% | ? | -101* | ? | ? | -6%
C=CCn1c(SCC(=O)N2CC(=O)Nc3ccccc32)nc2scc(-c3cccs3)c2c1=O | ? | 15µM* | -10 | . | ? | .
Cc1cccc(N(C)C(=S)Oc2ccc3ccccc3c2)c1 | -23% | -2% | -61* | -17% | -8% | -20%
Cc1cccc(C(=O)NCC2Cc3cc(F)cc(-c4cnccn4)c3O2)n1 (stereo not given) | -15% | . | . | 1% | . | -7%
NS(=O)(=O)c1ccc(NS(=O)(=O)c2ccc(NC(=S)Nc3ccccc3)cc2)cc1 | 13% | -2% | -22 | -4% | 16%[46.1 µM] | i
COc1cccc(C(=O)Nc2ccc(NC(C)=O)cc2)c1 | 63% | 0% | 31 | . | ? | .
CCOC(=O)CCCCCN1C(=O)c2cccc3cccc(c23)C1=O | -3% | . | -100* | . | . | .
Cc1cc(C)nc(Nc2nc(C(N)Cc3ccccc3)cs2)n1 (stereo not given) | 13% | . | -73* | ? | . | -28%
CCCCOc1ccc(C(O)C(CN2CCOCC2)c2ccccc2)cc1 (stereo not given) | -11% | . | ? | 0%[7.34 µM] | . | -1%[7.34 µM]
Clc1ccc(-n2cnnn2)cc1 | 18% | 17% | 6 | . | 2% | .
COc1ccc(COC(=O)NN=C2C[C@@H](O)[C@@H](O)[C@@H]3[C@H]4C(=O)N(c5cccc(Oc6ccccc6)c5)C(=O)[C@@H]4CC[C@H]23)cc1 | . | ? | . | . | 9%[14.2 µM] | .
COc1ccccc1N1CCN(c2ccc3ccccc3n2)CC1 | 14% | ? | 77 | -23% | ? | -29%
O=S1(=O)N[C@@H](Cc2ccccc2)COc2cccc(N3CCCC3)c21 | . | . | 3 | . | . | .
CC(C)c1ccc(S(=O)(=O)N2CCN(CC(=O)Nc3ccccc3C(F)(F)F)CC2)cc1 | -24% | 7%[46.1 µM] | 3 | -2% | . | -11%
Nc1nc(Cl)nc2c1ncn2[C@@H]1O[C@H](COP(=O)(O)OP(=O)(O)OP(=O)(O)O)[C@@H](O)[C@H]1O | . | -18% | . | . | -26% | .
Cc1cc(Cc2cc(C)c(O)c(CO)c2)cc(CO)c1O | -27% | ? | 8 | -26% | ? | 5.6µM*
O=C1NC(=O)N(Cc2ccccc2)C(=O)/C1=C\C=C\c1ccco1 | 25µM* | ? | -98* | 85% | ? | i
COc1ccc(C2C(C#N)=C(N)Oc3cc(O)ccc32)cc1OC (stereo not given) | -22% | -15% | 50 | -12% | ? | .
Cc1ccc(C(=O)Nc2ccccn2)cc1S(=O)(=O)N1CCOCC1 | -6% | 5% | 12 | -15% | -10% | -19%
CCc1c(C)c2ccccc2[nH]c1=O | . | . | . | -17% | . | -1%
COc1ccc(Oc2ccc(/C=C/C(=O)c3ccc(O)cc3)cc2[N+](=O)[O-])cc1 | ? | 13µM* | -98* | ? | ? | ?
COc1ccc(N/C(=N/c2nc(C)cc(C)n2)NC(=O)C(C)C)cc1OC | . | . | . | . | 8% | .
Cc1ccc(CNc2ncnc3nc[nH]c23)cc1 | . | . | . | -13% | . | -1%

Screening data as filed in PubChem BioAssay.
